# Results as given in PubChem BioAssay (NCI).
# Compounds without any hit were thinned out: in the full panel of roughly 83,000, 20% have a hit.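 Method: cells in 96-well plates; compound added at one concentration; 48 h incubation; percent growth measured; values under 10 scored active.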 The source made the active and inactive calls.
# Key:
# Experiment in all cases: NCI-60 one-dose screen, 48 h (100 = growth as untreated, 0 = no growth, -100 = all killed)
# Settings in all cases: 10 µM unless noted
# SR leukemia = test system: SR leukemia
# RPMI-8226 leukemia = test system: RPMI-8226 leukemia
# OVCAR-8 ovarian = test system: OVCAR-8 ovarian
# OVCAR-5 ovarian = test system: OVCAR-5 ovarian
# OVCAR-4 ovarian = test system: OVCAR-4 ovarian
# SK-OV-3 ovarian = test system: SK-OV-3 ovarian
# IGROV1 ovarian = test system: IGROV1 ovarian
# OVCAR-3 ovarian = test system: OVCAR-3 ovarian
# HS 578T breast = test system: HS 578T breast
# NCI/ADR-RES ovarian = test system: NCI/ADR-RES ovarian
# T-47D breast = test system: T-47D breast
# BT-549 breast = test system: BT-549 breast
# MDA-MB-435 melanoma = test system: MDA-MB-435 melanoma
# SW-620 colon = test system: SW-620 colon
# MCF7 breast = test system: MCF7 breast
# HCT-116 colon = test system: HCT-116 colon
# HCC-2998 colon = test system: HCC-2998 colon
# KM12 colon = test system: KM12 colon
SMILES,growth (SR leukemia),growth (RPMI-8226 leukemia),growth (OVCAR-8 ovarian),growth (OVCAR-5 ovarian),growth (OVCAR-4 ovarian),growth (SK-OV-3 ovarian),growth (IGROV1 ovarian),growth (OVCAR-3 ovarian),growth (HS 578T breast),growth (NCI/ADR-RES ovarian),growth (T-47D breast),growth (BT-549 breast),growth (MDA-MB-435 melanoma),growth (SW-620 colon),growth (MCF7 breast),growth (HCT-116 colon),growth (HCC-2998 colon),growth (KM12 colon)
NC(=S)N/N=C/c1cn(-c2ccccc2)nc1-c1cc2ccccc2oc1=O,12.2% (inactive),33.4% (inactive),64.5% (inactive),88.1% (inactive),79.2% (inactive),83.2% (inactive),46.7% (inactive),34.4% (inactive),64.4% (inactive),48.6% (inactive),47.8% (inactive),42.5% (inactive),-47.5% (active),22.7% (inactive),33.3% (inactive),27.2% (inactive),88.4% (inactive),30.9% (inactive)
COc1ccc(Cn2cc(C(=O)N=Nc3c(O)[nH]c4c(Cl)cccc34)nn2)cc1,80.3% (inactive),106% (inactive),97.4% (inactive),123% (inactive),104% (inactive),113% (inactive),103% (inactive),113% (inactive),97.5% (inactive),105% (inactive),100% (inactive),111% (inactive),101% (inactive),99.7% (inactive),84.3% (inactive),91.6% (inactive),99.3% (inactive),107% (inactive)
CCNc1nc(-c2ccc(F)cc2)c(C#N)c(=O)n1C,50.3% (inactive),91.8% (inactive),73.8% (inactive),56% (inactive),55.2% (inactive),55.9% (inactive),54.1% (inactive),59.1% (inactive),37.5% (inactive),67.1% (inactive),39.3% (inactive),42.1% (inactive),75.2% (inactive),69.3% (inactive),63.4% (inactive),52.1% (inactive),88.8% (inactive),72.1% (inactive)
O=C1NC(=O)c2c1c1c3ccccc3[nH]c1c1oc3ccc(F)cc3c21,31.5% (inactive),74.5% (inactive),91.6% (inactive),84.1% (inactive),57.8% (inactive),84% (inactive),21.1% (inactive),83.1% (inactive),82.2% (inactive),79.1% (inactive),24.4% (inactive),71% (inactive),76% (inactive),64.6% (inactive),34% (inactive),69% (inactive),65.6% (inactive),45.9% (inactive)
COc1ccc(Cc2cnc(NC(=O)c3sc4ccccc4c3Cl)s2)cc1,9.94% (active),28.3% (inactive),18.7% (inactive),48.4% (inactive),60.5% (inactive),33.9% (inactive),25.9% (inactive),-8.48% (active),8.78% (active),6.4% (active),34.5% (inactive),34.7% (inactive),-39.1% (active),25% (inactive),17.5% (inactive),15.1% (inactive),25.6% (inactive),16.7% (inactive)
N#Cc1c(-c2ccccc2)c(C#N)c2c(C#N)c(N)nn2c1N,2.65% (active),21.2% (inactive),61.1% (inactive),78% (inactive),57.7% (inactive),62.2% (inactive),31.9% (inactive),15.5% (inactive),27.4% (inactive),29.9% (inactive),19.6% (inactive),47.4% (inactive),-39.6% (active),25.4% (inactive),15.9% (inactive),24.2% (inactive),61.4% (inactive),24.4% (inactive)
Cc1cccc(-n2c(C)nc3ccc(N4CCCNC4=O)cc3c2=O)c1,98% (inactive),104% (inactive),99.5% (inactive),112% (inactive),99.3% (inactive),114% (inactive),111% (inactive),107% (inactive),111% (inactive),103% (inactive),103% (inactive),108% (inactive),104% (inactive),104% (inactive),97.8% (inactive),102% (inactive),109% (inactive),111% (inactive)
CCNC(=O)Oc1ccc(/C(=C(/C)Cc2ccc(OC)cc2)c2ccc(OCCN3CCCC3)cc2)cc1,6.92% (active),44% (inactive),89.8% (inactive),83.8% (inactive),74.1% (inactive),88% (inactive),88% (inactive),77.5% (inactive),70.9% (inactive),85.9% (inactive),42.7% (inactive),85.9% (inactive),61.2% (inactive),81.4% (inactive),29% (inactive),44% (inactive),71.2% (inactive),71.5% (inactive)
COc1ccc2cc(-c3cnc4nonc4n3)ccc2c1,9.96% (active),0.566% (active),23.9% (inactive),76% (inactive),50% (inactive),71% (inactive),60.3% (inactive),11.1% (inactive),13.9% (inactive),-4.57% (active),15.5% (inactive),56.3% (inactive),-14.9% (active),26.9% (inactive),15.7% (inactive),18.3% (inactive),59.3% (inactive),23.1% (inactive)
CCOC(=O)NN1CC(O)=C(c2nc(-c3ccc(Br)cc3)cs2)C1=N,61.4% (inactive),115% (inactive),97% (inactive),89.5% (inactive),118% (inactive),108% (inactive),53% (inactive),99.9% (inactive),110% (inactive),108% (inactive),94.2% (inactive),116% (inactive),103% (inactive),107% (inactive),103% (inactive),132% (inactive),113% (inactive),118% (inactive)
N=C(N)c1ccc(-c2ccc(-c3ccc(Cl)cc3Cl)s2)cc1F,-6.47% (active),-36.4% (active),-35.3% (active),-7.4% (active),-24.9% (active),74.9% (inactive),-88.4% (active),-79.3% (active),9.71% (active),10.1% (inactive),14.8% (inactive),84.8% (inactive),-79.9% (active),-64% (active),-65.8% (active),-36.6% (active),-81.7% (active),-86.3% (active)
Cn1cccc1/C=C1\C(=O)Nc2ccccc21,72.8% (inactive),103% (inactive),107% (inactive),87.2% (inactive),48% (inactive),94.4% (inactive),76.3% (inactive),74.7% (inactive),101% (inactive),93.2% (inactive),18.2% (inactive),89.6% (inactive),103% (inactive),99.5% (inactive),12.3% (inactive),102% (inactive),48.8% (inactive),21.8% (inactive)
CC[C@@H](c1ccc2cc(OC)ccc2c1)C(C)(C)C(=O)F,112% (inactive),146% (inactive),94.8% (inactive),86.2% (inactive),109% (inactive),107% (inactive),28.3% (inactive),85.7% (inactive),91.8% (inactive),77.5% (inactive),118% (inactive),19.9% (inactive),102% (inactive),94.6% (inactive),108% (inactive),85.6% (inactive),55.1% (inactive),107% (inactive)
C=CC(=O)N1CCN(c2ccc3cccc(NC(=O)c4cnc(C)cn4)c3n2)CC1,9.43% (active),43.3% (inactive),27.2% (inactive),71.5% (inactive),43.7% (inactive),11.1% (inactive),9.7% (active),43.5% (inactive),34.3% (inactive),30.9% (inactive),28.2% (inactive),34.3% (inactive),33.1% (inactive),48.7% (inactive),48.2% (inactive),27.4% (inactive),72.4% (inactive),23% (inactive)
COc1cccc(/C=C2\COc3ccc(O)cc3C2=O)c1,5.49% (active),-24.8% (active),80.7% (inactive),101% (inactive),95% (inactive),114% (inactive),84.4% (inactive),78.4% (inactive),91.1% (inactive),89.9% (inactive),47.5% (inactive),78% (inactive),52.8% (inactive),18.1% (inactive),4.96% (active),32.8% (inactive),115% (inactive),43.7% (inactive)
CCCCCCCCn1ccc2cc(NC(=O)Cn3cc(CN4CCC(C)CC4)nn3)ccc21,-0.808% (active),-40.9% (active),32.8% (inactive),76.7% (inactive),63% (inactive),79.1% (inactive),39.6% (inactive),14.7% (inactive),59.2% (inactive),63.1% (inactive),6.9% (active),78.1% (inactive),-75.6% (active),-72.1% (active),4.43% (active),-18.6% (active),-78.8% (active),4.72% (active)
CC(C)CSc1oc(-c2ccccc2)nc1S(=O)(=O)c1ccccc1,91.7% (inactive),85.9% (inactive),94.7% (inactive),110% (inactive),86.6% (inactive),87% (inactive),94.5% (inactive),97.2% (inactive),96.6% (inactive),82.2% (inactive),62.4% (inactive),102% (inactive),105% (inactive),97.2% (inactive),92.3% (inactive),81.9% (inactive),100% (inactive),96% (inactive)
